Laboratory results reported in PubChem BioAssay AID2763 (National Center for Advancing Translational Sciences (NCATS), 2010).
Results filed as inconclusive are left out. Unmarked numbers belong to inactive results. Calls of active or inactive are those of the source. The call rests on the fitted dose curve; in most records, active means well fitted inhibition curve with a large enough effect; inconclusive means small, poorly fitted or top-dose-only effect, or effect the other way; inactive means no such curve, though single readings can be large or run the other way.

Test: Concentration response confirmation VP16 counterscreen for inhibitors of ROR gamma transcriptional activity; further: nearly all actives have a fitted effect of over 70% in size
Conditions: Drosophila S2 Gal4-VP16 UAS-luciferase, luminescence, 20 h; series mostly up to 46.1 µM; activity change, negative = inhibition: at the top concentration
Description: NIH Molecular Libraries Probe Production Network [MLPCN] NIH Chemical Genomics Center [NCGC] MLPCN Grant: R03 DA026211-01 Assay Provider: Dan Littman, New York University Assay Overview: The retinoic acid-related orphan receptor (ROR) gamma is a transcription factor that has a central role in the differentiation of Th17 cells, a subset of T helper cells that secrete the inflammatory cytokines IL-17, IL-17F, and IL-22. Th17 cells have been implicated in graft versus host disease, autoimmune disease and asthma. ROR gamma is induced in naive T helper cells in the presence of TGF-beta combined with IL-6, IL-21, or IL-23, and thereafter directs the expression of the Th17 lineage cytokines. To identify nonspecific inhibitors, a Drosophila Schneider cell line was stably transfected with two vectors: a gene expressing a fusion of the Gal4 DNA binding domain and the transactivation domain of the viral transcription factor VP16, under the control of the metallothionine promoter and a Photinus luciferase reporter regulated by the Gal4 binding site enhancer, UAS. […] Small molecule inhibitors that inhibit components common to the RORgt and VP16 assays, such as the Gal4 DNA binding domain or the UAS luciferase reporter, will be active in both assays and thus scored as nonspecific.
Assay Protocol Summary: For screening, 600 cells in 4 uL/well were dispensed into white solid 1536-well plates (Grenier) using a solenoid-based dispenser. Following transfer of 23 nL compound or DMSO vehicle by a pin tool, the plates were incubated 1 hr at ambient temperature, and 1 uL/well copper sulfate (700 uM final concentration) was added. The plates were centrifuged 15 s at 1000 RPM and incubated 20 hr at ambient temperature. After addition of 1.5 uL Photinus luciferase detection reagent, the plates were incubated 10 min at ambient temperature and then read by an ViewLux (Perkin Elmer) to detect luminescence.
On the % scale 0 is the no-effect control and ±100 the full control effect; potency means the concentration at half of the fitted maximal effect.

Row | Structure (SMILES) | activity change, negative = inhibition | Potency
1 | O=C(CSc1n[nH]c(=O)n1-c1ccc2c(c1)OCCO2)Nc1ccccc1 | 6.27% | –
2 | COc1ccc(C(=O)Nc2cc(-c3ccc(C)cc3)no2)cc1 | -17.6% | –
3 | Cc1cc(NC(=O)CN2CCOCC2)n(-c2nc3ccccc3s2)n1 | – | 12.5 µM (active)
4 | COCC1CCCCN1C(=O)c1cc(COc2ccc3ncccc3c2)on1 (stereo not given) | – | 7.05 µM (active)
5 | S=c1[nH]c(-c2ccc(Br)cc2)cn1CCc1ccccc1 | – | 14.1 µM (active)
6 | Cc1ccc(Oc2nc(-c3ccccn3)nc3ccccc23)cc1 | – | 3.53 µM (active)
7 | Cc1ccc(NC2=C(Cl)C(=O)OC2OC(=O)c2ccco2)cc1 (stereo not given) | -1.27% | –
8 | CCOC(=O)c1nnsc1Nc1ccc(C)c(C)c1 | 22.9% | –
9 | O=C(NCC1CCCO1)C(C(=O)c1ccccc1)n1ccccc1=O (stereo not given) | 1.49% | –
10 | CN1CCN(CCC(=O)Nc2cccc(F)c2)CC1 | 10.5% | –
11 | COC(=O)c1ccc2nc(Nc3nc4ccc(F)cc4s3)sc2c1 | – | 5.6 µM (active)
12 | COc1cc(CNS(=O)(=O)c2ccc3c(c2)CC(C)N3C(=O)C2CCC2)cc(OC)c1OC (stereo not given) | – | 9.96 µM (active)
13 | Cc1ccc(OCCCC(=O)Nc2nc3ccccc3[nH]2)cc1 | 10.7% | –
14 | COc1ccc(OC)c(/C=C2\SC(=S)N(C(C(=O)O)c3ccccc3)C2=O)c1 (stereo not given) | -2.55% | –
15 | Cc1nc2c(-c3ccccc3)cnn2c(N)c1-c1ccccc1 | – | 11.2 µM (active)
16 | CC(=O)c1cnc2nc(C(F)(F)F)nn2c1C | 1.06% | –
17 | O=[N+]([O-])c1cc2c(cc1/C=N/Nc1nc(Nc3ccccc3)nc(N3CCCCC3)n1)OCO2 | 11.4% | –
18 | C=CCn1c(SCC(=O)c2ccc(OC)cc2)nnc1-c1cc2cccc(OC)c2o1 | -9.07% | –
19 | CCNC(=O)CCc1nc(-c2ccc(C(C)(C)C)cc2)no1 | – | 4.45 µM (active)
20 | Cn1nnnc1NCc1ccccc1F | 6.76% | –

Row | Structure (SMILES) | activity change, negative = inhibition | Potency
21 | CCC(C)[C@H](NC(=O)NCc1ccco1)C(=O)O (stereo not given in full) | -8.74% | –
22 | CCN(C1CCCCC1)S(=O)(=O)c1ccc(S(=O)(=O)NCc2ccncc2)cc1 | – | 28.1 µM (active)
23 | N=C1S/C(=C\c2ccco2)C(=O)N1c1nccs1 | – | 0.396 µM (active)
24 | O=C(Cn1c(=O)oc2ccc(Cl)cc21)Nc1ccon1 | -9.8% | –
25 | COC(=O)c1ccc(OCC(=O)c2ccc(O)cc2O)cc1 | – | 1.58 µM (active)
26 | O=C(CSc1ccccc1C(=O)N1CCCCC1)NCC1CCCCC1 | 0.588% | –
27 | OCCNc1nc2ccccc2n1-c1ncnc2sc3c(c12)CCC3 | – | 15.8 µM (active)
28 | Cc1ccc(-n2[nH]c3c4c(ccc3c2=O)C(=O)c2ccccc2C4=O)cc1 | 3.45% | –
29 | COc1cc(C(=O)NC2CC(C)(C)Cc3c2cnn3-c2ccccc2)cc(OC)c1OC (stereo not given) | -6.83% | –
30 | S=c1[nH]nc(-c2cc(-c3ccccn3)nc3ccccc23)o1 | 20.8% | –
31 | COc1nc(N/N=C/c2cc3c(cc2Br)OCO3)nc(N2CCOCC2)n1 | 2.66% | –
32 | CCOC(=O)c1ccc2nc(Nc3nc4ccc(F)cc4s3)sc2c1 | – | 25 µM (active)
33 | O=[N+]([O-])c1ccccc1/C=C/C=N/n1c(-c2ccccc2)n[nH]c1=S | 17.5% | –
34 | Cc1cccc(NC(=O)c2cc3ccccc3o2)c1 | – | 25 µM (active)
35 | Cc1nc2c(-c3ccc(F)cc3)cnn2c(N)c1-c1ccccc1 | – | 0.281 µM (active)
36 | Cc1ccc(-c2noc(CCC(=O)N(C)c3ccccc3C)n2)cc1 | 3.03% | –
37 | COc1ccc(-c2cc(C(F)(F)F)nc(S(=O)(=O)CCCC(=O)Nc3cccnc3Cl)n2)cc1OC | – | 9.96 µM (active)
38 | CC(C)(C)S(=O)(=O)c1cnc2c(-c3ccc(Cl)cc3)cnn2c1N | – | 6.28 µM (active)
39 | Cc1sc2ncnc(Sc3nnc4sc5ccccc5n34)c2c1C | -7.34% | –
40 | CCOc1ccc(OCc2cccc(C(=O)O)c2)cc1 | – | 8.88 µM (active)
